This passage reports fold change results from PubChem BioAssay AID1239 (SRMLSC, 2008).

Out of some 190,000 compounds screened, about 3,100 (1.6%) were called active. Shown is part of a subset that was picked to be rich in actives. Values without a mark were called inactive. No stated cut-off is given here; in the data, active means fold change above about 3.3; inconclusive means no clear call, values can overlap the other calls; inactive means below that.

The assay can be described thus: NF-kB upregulation, human neuronal cells – cell-based, HTS, primary screen (AID 1239). Particulars: NF-kB reporter expression, at 12.5 µM, hits give high values.
With `CCN(CC)C(=O)c1sc2nc(-c3ccccc3)ccc2c1N`, the fold change was 7.06 (active).
The result for `COc1ccc(C(=O)NCC(=O)N/N=C/c2ccc([N+](=O)[O-])s2)cc1OC` reads 0.62.
As to `CCOC(=O)c1[nH]ncc1CN1CCCC(C(=O)c2ccc(OC)cc2C)C1` (configuration not stated), the fold change was 1.04.
The result for `CN(NC(=O)c1ccccc1F)c1nc(C(F)(F)F)nc2ccccc12` reads 1.67.
For `CCS(=O)(=O)Nc1ccc(C2=NN(C(C)=O)C(c3cccs3)C2)cc1` (configuration not stated), the fold change was 1.16.
As for `COc1ccc(OC)c(Nc2nc(-c3ccc(O)c(O)c3)cs2)c1`, the fold change is 1.32.
The result for `COc1ccc(-c2nn(-c3ccccc3)cc2CN2CCCO2)c(F)c1` reads 1.16; that for `C/C(=N\NC(=S)NCc1ccccc1)C1CCCCC1`, 1.07.
The result for `O=C(CSc1cccc[n+]1[O-])c1ccc(-c2ccccc2)cc1` reads 2.45; that for `COc1ccc(-c2noc(-c3ccc(C)cc3)n2)cc1`, 5.86 (active).
The result for `CCOc1cc(NC(=O)CCl)c(OCC)cc1NC(C)=O` reads 2.72; that for `COCc1nnc(NC(=O)c2ccc3c(c2)OCO3)s1`, 2.07; that for `C=CCN(C(=O)c1cc(C)cc(C)c1)C1(C(=O)Nc2ccccc2)CCN(C(C)C)CC1`, 0.87.
Regarding `C/C(=C\C(=O)c1ccc(Br)cc1)N1CCCCC1`, the fold change is 1.06.
The value for `Cc1ccc(NC(=O)Nc2ccc3oc(C)nc3c2)cc1` was 5.03 (active); that for `COC(=O)CSc1nc(C)c2ccc(OC)cc2n1` was 1.13.
The value for `Cc1ccc(Cn2ccc(NC(=O)c3cc(C(C)C)on3)n2)cc1` was 1.16; that for `COc1cc(C(=O)NCc2ccc(-n3cccc3)cc2)cc(OC)c1OC` was 1.25.
The value for `COc1ccc(OC)c(C(=O)CSc2nnc(-c3cccs3)o2)c1` was 1.11; that for `CN1CCN(c2ccc(NC(=O)c3ccc4c(c3)OCCO4)cc2Cl)CC1` was 3.36 (active); that for `CC(C)(C)NC(=O)CN(C(=O)c1ccc(Cl)nc1)c1cccc2ccccc12` was 0.94.
On to `O=C1/C(=C/c2cccs2)CCC1C1CCCC1` (configuration not stated), for which the fold change is 5.68 (active).
For `COc1ccc(C)cc1NC(=O)CSc1ccc(Cl)cc1`, the fold change is 1.29.
The result for `CC(=O)C1(C)N(O)C(C)(C)C(c2cccs2)=[N+]1[O-]` (configuration not stated) reads 0.95; that for `CCOc1ccc2cc(C#N)c(SCC(=O)OC)nc2c1`, 5.87 (active); that for `CC(=O)Nc1cccc(-c2cnc3ccccc3n2)c1`, 2.74.
The result for `CC(NC(=O)Nc1ccc2c(c1)OCO2)c1ccncc1` (configuration not stated) reads 1.61; that for `COc1cccc2sc(NNC(=O)c3nc4ccccc4s3)nc12`, 1.13; that for `Cc1ccc(C(=O)NCCNC(=O)c2ccccc2)cc1`, 1.15.
The result for `Cc1ccnc(N2CCCC(C(=O)Nc3cc(F)ccc3C)C2)n1` (configuration not stated) reads 1.14; that for `C1=C(CCNc2ncnc3c2cnn3-c2ccccc2)CCCC1`, 4.63 (active).
For `CNc1nccc(-c2ccc(Cl)cc2)c1C#N`, the fold change was 1.47.
Take `Clc1ccc2nc(CSc3ccccc3)cn2c1`: the fold change was 3.83 (active).
For `CC(C(=O)O)n1cnc2sc3c(c2c1=O)CCCC3` (configuration not stated), the fold change is 1.12.
The result for `NC(=O)C1CCN(Cc2nc3c(Br)cc(Br)cc3c(=O)[nH]2)CC1` reads 1.47; that for `O=C(Nc1nc(-c2ccc(-c3ccccc3)cc2)cs1)c1cnccn1`, 1.35.
The result for `Cc1c(Br)ccc(NC(=O)COc2ccccc2C(N)=O)c1C` reads 1.08; that for `CCOc1cnc(C(=O)NNC(=O)c2ccccc2Br)o1`, 1.13.
For the compound `Fc1ccccc1N=C1Nc2cccc3cccc1c23`, the fold change was 0.99.
For the compound `COc1cc(/C=N\Nc2ccc([N+](=O)[O-])cn2)ccc1OCC(=O)O`, the fold change was 1.24.
The value for `Cc1nn2cc(-c3ccc(Cl)cc3)cnc2c1Br` was 4.06 (active); that for `OCCNc1nc2ccccc2[nH]1` was 1.02.
The result for `CC(C)C(=O)Nc1cccc(C(=O)Nc2ccc3c(c2)OCO3)c1` reads 4.07 (active); that for `N=C(N)SCc1cccc2ccccc12`, 0.88; that for `CSc1ccc(/C=N\NC(=O)COc2ccc(Cl)cc2Br)cc1`, 1.51.
The result for `C/C(=N\N)c1c(-c2ccccc2)c2cc(Br)ccc2[nH]c1=O` reads 0.98; that for `Cc1ccc(-n2c(C)cc(C(=O)CN3C(=O)C(=O)N(C4CCCC4)C3=O)c2C)cc1`, 0.71; that for `CC(C)(C)NC(=O)Cn1cnc2cc([N+](=O)[O-])ccc2c1=O`, 1.11.
Turning to `Cc1ccc2nc(COc3ccc(N(C)S(=O)(=O)c4ccccc4)cc3)cc(=O)n2c1`, the fold change is 1.11.
Turning to `Cc1ccc(C(=O)Nc2cccc3ncccc23)cc1[N+](=O)[O-]`, the fold change was 1.38.
The value for `COC(=O)COc1ccc(C2NC(=O)NC(C)=C2C(=O)NCc2ccccc2)cc1OC` (configuration not stated) was 1.01; that for `O=C(Cc1cccc2ccccc12)Nc1ccc2oc(-c3ccccc3)nc2c1` was 1.24; that for `CCOc1ccc2nc(NCCNS(=O)(=O)c3ccccc3)c(C#N)cc2c1` was 1.4.
The result for `CCOc1nc(-c2ccc(OC)cc2)ccc1-c1noc(-c2cc(OC)c(OC)c(OC)c2)n1` reads 1.01; that for `Cc1cccc(NC(=O)Nc2ccc3c(c2)OCO3)n1`, 4.19 (active).
With `CC(=O)Nc1ccc(CN2CCN(Cc3ccc(F)c(F)c3)C(CCO)C2)cc1` (configuration not stated), the fold change is 1.18.
In the case of `CN(c1ccc(C(=O)NCCC2=CCCCC2)cc1)S(C)(=O)=O`, the fold change was 3.37 (active).
The value for `O=C(OCc1ccc(Br)cc1)c1cccc(-c2nnc(-c3ccccc3)o2)c1` was 1.7.
The value for `C/C(CC(=O)Nc1cccc(C(F)(F)F)c1)=N\NC(=O)C(=O)NCC(C)C` was 1.26; that for `O=C(Cc1ccc([N+](=O)[O-])cc1)N/N=C/c1ccco1` was 1.05.
The result for `COc1cc(NC(=S)N2CCCC(C)C2)cc(OC)c1OC` (configuration not stated) reads 1.11; that for `COC(=O)c1c(NC(=O)CCCC(=O)O)sc2c1CCCCC2`, 0.98.
With `O=C(O)CSCc1nc2ccccc2s1`, the fold change is 0.98.
For `Cc1occc1C(=O)N1CCCc2ccccc21`, the fold change is 1.12.
Take `Brc1ccc(C2CC(c3ccccc3)=Nc3ccccc3N2)cc1` (configuration not stated): the fold change is 3.44 (active).
Turning to `CCOC(=O)CSc1nnc(-c2ccc([N+](=O)[O-])cc2)o1`, the fold change was 1.11.
The value for `CC(NC(=O)COC(=O)c1ccc(Cl)cc1O)c1ccc(F)cc1` (configuration not stated) was 1.15.
